Screening results deposited in PubChem by National Center for Advancing Translational Sciences (NCATS).
USP2a block = blocks human ubiquitin-specific protease USP2a | O75604 | USP2 core, Ub-CHOP2 coupled fluorogenic reporter, 485/531 | Potency, µM (doses to about 38.3 µM), without a hit: at the top dose activity change, negative = inhibition, actives largely listed as inhibitors | 330,000 tested, 0.01% active | AID 463254;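 also: potency is read from the fitted curve at half-maximal effect; plate controls were DMSO wells for no effect and full inhibition by NEM control for full effect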
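Cell-free coupled assay: 10nM USP2 core preincubated 30min RT with compound in Tris-HCl pH 8.0/CaCl2/CHAPS buffer, then 25nM Ub-CHOP2 and 25nM reporter substrate; fluorescence (Ex 485/Em 531) read after 60min RT, normalized to NEM inhibition, concentration-response curves fitted.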
VDR inh = inhibitors of human vitamin D receptor; Potency, µM, for inactives: max response, negative = inhibition, hits mostly inhibitors; P11473; VDR-SRC2-3 peptide fluorescence polarization, 2 h; 400,000 tested, 0.93% active; also: potency is read from the fitted curve at half-maximal effect
Target sequence (P11473 whole entry, looked up): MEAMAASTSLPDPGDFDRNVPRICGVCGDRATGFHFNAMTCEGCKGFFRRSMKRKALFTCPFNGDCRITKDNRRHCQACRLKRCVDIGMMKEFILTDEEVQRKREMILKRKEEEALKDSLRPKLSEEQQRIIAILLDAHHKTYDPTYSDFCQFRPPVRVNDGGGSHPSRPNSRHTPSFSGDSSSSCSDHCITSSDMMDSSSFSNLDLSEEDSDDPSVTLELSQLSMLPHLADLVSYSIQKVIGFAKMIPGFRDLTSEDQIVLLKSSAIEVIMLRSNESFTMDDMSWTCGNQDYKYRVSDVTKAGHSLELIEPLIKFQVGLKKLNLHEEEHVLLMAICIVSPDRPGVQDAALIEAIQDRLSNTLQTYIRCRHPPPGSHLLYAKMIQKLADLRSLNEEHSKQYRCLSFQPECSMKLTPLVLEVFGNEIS
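Inhibition of the VDR/SRC2-3 peptide interaction is quantified by fluorescence polarization. Compounds (23 nl, pintool) incubate with the reagents for 2 hours at ambient room temperature.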
USP1 inh = USP1/UAF1 (human) deubiquitinase inhibition; O94782; recombinant USP1/UAF1, Ub-Rhodamine cleavage fluorescence; Potency, µM (highest dose often 57.1 µM), without a hit: top-dose activity change, negative = inhibition, most hits filed as inhibitors; 390,000 tested, 0.23% active; also: potency is read from the fitted curve at half-maximal effect; nearly all actives have a fitted effect of over 60% in size
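In this screen, compounds sit with the deubiquitinase complex (1nM) for 15 min at room temperature before Ub-Rho is added at 150nM final. Fluorescence rise is then followed for 6 reads every 60 seconds.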
PLK1 PBD block = PLK1 (human) polo-box domain binding inhibition | Plk1 PBD binding of FITC phosphopeptide, fluorescence polarization | P53350 | 360,000 tested, 2.8% active | Potency, µM, for inactives: max response, negative = inhibition, most hits filed as inhibitors | AID 720504; also: potency is read from the fitted curve at half-maximal effect; series mostly up to about 57 µM; nearly all actives have a fitted effect of over 65% in size
GALK inhibitor = blocks human galactokinase activity; Potency, µM (titrated, usually from 57.5 µM), without a hit: at the top dose activity change, negative = inhibition, most hits filed as inhibitors; P51570; 270,000 tested, 0.007% active; Purified GALK, Kinase-Glo residual ATP luminescence; AID 1868; also: potency is read from the fitted curve at half-maximal effect
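ATP-depletion format; final 35 uM ATP, 100 uM D-galactose, 5 nM enzyme; pH 8.0 HEPES/Mg2+ buffer; 60 min RT; luminescence read 10 min after detection reagent.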
Coupling enz = inhibits coupling enzyme system, counter-screen for aldolase hits; coupling enzyme system counterscreen, AmpLite Red fluorescence; activity change, negative = inhibition, % at 58.2 µM, hits read low; 290,000 tested, 0.67% active; in the data active = activity change below about -30%
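Counterscreen of the coupled detection system alone, without aldolase: glyceraldehyde-3-phosphate coupling enzymes plus AmpLite Red readout. Compounds at 57.5 uM final, 10 min RT preincubation, 20 min RT reaction, fluorescence 525/598 nm.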
* = called active by the depositor. Rows were chosen to be rich in hits. Some 3.2% of all compounds tested hit in one or more screens of this group. Unless noted, calls follow the shape of the dose curve; as a rule, active = well fitted curve in the direction sought with a large enough effect; inconclusive = small, poorly fitted or top-dose-only effect, or another doubt; inactive = no such curve, though single readings can be large; an effect the other way counts as inactive or inconclusive. Unless noted, % is scaled to controls: 0 for no effect and ±100 for the full control effect.

`Cc1c(N(C)S(=O)(=O)c2cccc(C(=O)NC(C)C)c2)c(=O)n(-c2ccccc2)n1C` gave USP2a block 2%, VDR inh 79µM*, USP1 inh -6%, PLK1 PBD block 30µM*, GALK inhibitor -3% and Coupling enz 0.
For Cc1cc(C(=O)CSc2nnc(-c3ccco3)o2)c(C)n1-c1ccc2c(c1)OCCO2 the results were USP2a block 2%, VDR inh 1%, USP1 inh -9%, PLK1 PBD block -5%, GALK inhibitor 1% and Coupling enz -17.
Cc1ccc(C)n1-c1nc(=S)[nH][nH]1 was read as USP2a block 2%, VDR inh 32µM*, USP1 inh 3%, PLK1 PBD block 24µM*, GALK inhibitor -1% and Coupling enz -29.
Cc1ccc2nc(/C(C#N)=C\c3ccc(N4CCOCC4)o3)[nH]c2c1 was read as USP2a block inconclusive, VDR inh -12%, USP1 inh 25µM*, PLK1 PBD block 69%, GALK inhibitor 0% and Coupling enz 0.
For COc1cc(/C=C/C(=O)Nc2nnc(C(C)(C)C)s2)cc(OC)c1OC the results were USP2a block 0%, VDR inh -19%, USP1 inh -15%, PLK1 PBD block 24µM*, GALK inhibitor 2% and Coupling enz 4.
For COc1ccccc1NC(=O)CN(C)S(=O)(=O)c1ccc2c(c1)CCC(=O)N2 the results were USP2a block -1%, VDR inh -12%, USP1 inh -23%, PLK1 PBD block 3%, GALK inhibitor 1% and Coupling enz 5.
For CCOC(=O)[C@]12CCCC=C1N(Cc1ccco1)C(=O)[C@H](CC(=O)NCCCN1CCCC1=O)C2 the results were PLK1 PBD block -2%.
`O=S(=O)(Nc1cc(O)cc2cccnc12)c1ccc(Cl)s1` gave Coupling enz -64*.
COc1ccc(-c2n[nH]c(=S)n2-c2ccc(Br)cc2)cc1OC was read as USP2a block -1%, VDR inh 1%, USP1 inh -20%, PLK1 PBD block -6%, GALK inhibitor 6% and Coupling enz 13.
Screening CCOC(=O)c1c(C)sc(-c2c(-c3cc(C)ccc3C)[nH]c3c2c(=O)n(C)c(=O)n3C)c1O returned VDR inh 6% and USP1 inh 28µM*.
For CCCN1C(=O)/C(=c2\sc3nc(=O)c(Cc4ccc(C)cc4)nn3c2=O)c2ccccc21 the results were USP2a block 0%, VDR inh inconclusive, USP1 inh -5%, PLK1 PBD block 30µM*, GALK inhibitor 3% and Coupling enz 2.
`Cc1cccc(NC(=O)COC(=O)c2nn(C)c(=O)c3ccccc23)c1C` gave USP2a block 2%, VDR inh 0%, USP1 inh -5% and PLK1 PBD block -2%.
Cc1cc(C(=O)N/N=C/c2ccc3c(c2)OCO3)c(C)n1-c1ccc(F)cc1 was read as USP2a block 0%, VDR inh 3%, USP1 inh -22%, PLK1 PBD block -6%, GALK inhibitor 1% and Coupling enz -2.
`COc1ccc(-c2cn(-c3ccccc3)c(=S)[nH]2)cc1OC` gave USP2a block 6%, VDR inh 0%, USP1 inh -3%, PLK1 PBD block 21µM*, GALK inhibitor -5% and Coupling enz 3.
Cc1nnc(N2C(=O)c3cccc4cccc(c34)C2=O)s1 was read as USP2a block -1%, VDR inh -16%, USP1 inh -6%, PLK1 PBD block -18%, GALK inhibitor 3% and Coupling enz 2.
For Cc1ccc(OCC(=O)OCC(=O)c2ccccc2)cc1C the results were USP2a block 2%, VDR inh -1%, USP1 inh -24%, PLK1 PBD block -1% and GALK inhibitor -1%.
Cc1ccc(NC(=O)Cc2c(C(=O)O)n(C)c3ccccc23)cc1F was read as USP2a block -1%, VDR inh -17%, USP1 inh -22%, PLK1 PBD block 24µM*, GALK inhibitor -1% and Coupling enz 4.
Cc1ccc(Nc2cc(C)c3c(O)cccc3n2)cc1C was read as USP2a block -6%, VDR inh 15%, USP1 inh -11%, PLK1 PBD block -1% and Coupling enz -37*.
For CCOC(=O)/C=C1\CC(C(=O)OCC)Oc2c(OC)cccc21 (stereo unspecified) the results were USP2a block 3%, VDR inh 79µM*, USP1 inh -19%, PLK1 PBD block inconclusive and Coupling enz -3.
For CCCCCNC(=O)c1ccc2c(=O)[nH]c3c(C(=O)NCC4CCCO4)sc(=S)n3c2c1 (stereo unspecified) the results were USP2a block 0%, VDR inh -8%, USP1 inh -26%, PLK1 PBD block 27µM*, GALK inhibitor -2% and Coupling enz 7.
CCc1ccc(C(=O)C(C)OC(=O)c2cccc(S(=O)(=O)N3CCOCC3)c2)cc1 (stereo unspecified) was read as USP2a block -9%, VDR inh -12%, USP1 inh -10% and PLK1 PBD block 1%.
Screening COc1cccc(OC)c1C(=O)NCCc1ccccc1 returned VDR inh -5%, USP1 inh -15% and PLK1 PBD block -3%.
`CN(C)CCCN(C(=O)c1ccc(S(=O)(=O)N2CCCCC2)cc1)c1nc2cc3c(cc2s1)OCO3` gave USP2a block 2%, VDR inh -10%, USP1 inh -2%, PLK1 PBD block -7%, GALK inhibitor 4% and Coupling enz 0.
Screening Cc1ccccc1C(=O)Nc1nc(=S)ss1 returned USP2a block -1%, VDR inh inconclusive, USP1 inh -10%, PLK1 PBD block 11µM*, GALK inhibitor 0% and Coupling enz 5.
CCCNS(=O)(=O)c1ccc(CCC(=O)NCc2ccco2)cc1 was read as USP2a block 2%, VDR inh -14%, USP1 inh -20%, PLK1 PBD block 30µM*, GALK inhibitor -1% and Coupling enz 2.
Screening N#C/C(=C\c1ccco1)c1nc2ccccc2s1 returned USP2a block 9%, VDR inh -2%, USP1 inh -16%, PLK1 PBD block -12% and Coupling enz 1.
`Cc1cc(/C=N/NC(=O)c2ccc(O)cc2)c(C)n1C1CC1` gave USP2a block 2%, VDR inh -19%, USP1 inh -5%, PLK1 PBD block 19µM*, GALK inhibitor 8% and Coupling enz 0.
